Among the data in PubChem BioAssay (EPA / NIEHS) are AC50 and outcome values, retold here.

Broadly, the AC50 is the midpoint of the concentration-response curve, whichever way the signal moves.

The source made the active and inactive calls. Rule for the calls: active = hit-call score of the fitted dose curve at least 0.9, where 1 is the maximum; inactive = score below 0.9.

Assay [1] in a line: IUF_NPC1b_proliferation_BrdU_72hr: Leibniz Research Institute for Environmental Medicine (IUF) 72-hour Neural Progenitor Cell Bromodeoxyuridine (BrdU) Proliferation Assay (NPC1b) (AID 2284207). Here is the method:
IUF_NPC1 is a cell-based, multiplexed assay that uses hNPC, a human primary neural progenitor cells, with measurements taken at 72 hours after chemical dosing in a 96-well plate. Human neural progenitor cells (hNPC) are generated from human fetal brain cortex at gestational week (GW) 16-19. Grown in suspension culture and under proliferative conditions (proliferation media and growth factors), these cells represent neural progenitor cell proliferation. In the NPC1 assay, hNPC's are exposed to the test compound for 72h. Cell proliferation is assessed as an increase in sphere area using automated phase contrast imaging and as incorporation of Bromodeoxyuridine (BrdU) during DNA synthesis using a luminescence-based cell proliferation ELISA. In parallel, the cell viability is assessed using an alamar blue viability assay and the cytotoxicity using a lactate dehydrogenase dependent membrane integrity assay.IUF_NPC1b_proliferation_BrdU_72hr is one of 4 assay components measured from the IUF_NPC1 assay. […]

A short description of assay [2]: IUF_NPC1a_proliferation_area_72hr: Leibniz Research Institute for Environmental Medicine (IUF) 72-hour Neural Progenitor Cell Proliferation Area Assay (NPC1a) (AID 2284208). A digest of the protocol: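 Read-out: increase in sphere area over 72 h by automated phase-contrast imaging, fitted in positive direction versus DMSO baseline. One hNPC sphere (0.25-0.35 mm) per well in EGF/FGF medium; growth-factor withdrawal served as positive control.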

Assay [3] in a line: IUF_NPC1_viability_72hr: Viability Assessment at 72 hours in the Leibniz Research Institute for Environmental Medicine (IUF) Neural Progenitor Cell Proliferation Assay (NPC1) (AID 2284209). In a few lines:
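hNPC spheres, 1/well, EGF+FGF medium, 37C/5% CO2; dosed day 0, 72 h, no re-dosing. Resazurin reduction (alamar blue) fluorescence; DMSO = negative control/baseline; growth-factor-free wells as positive control.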

Consider `O=C1O[C@H]([C@@H](O)CO)C(O)=C1O`, for which the AC50 in assay [1] was 215 nM (active). The call in assay [2] and in assay [3] was inactive.

Regarding `CC(C)(c1cc(Br)c(O)c(Br)c1)c1cc(Br)c(O)c(Br)c1`, the result in assay [1], in assay [2] and in assay [3] was inactive.
